hgDAF-12 ag – hgDAF-12 agonism, primary luciferase screen. 370,000 tested, 1.8% active. activation, % at 6.8 µM. HEK293 GAL4-hgDAF12 UAS-luciferase reporter, agonist luminescence; normalized to butyrate control;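 active = activation above a cutoff set at the mean of all screened compounds plus 3 SD, cut at about 10% in these data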
DAX1 inh-1 – inhibitors of DAX1 repression of SF-1 activated StAR promoter; HEK293T StAR-luciferase reporter, SF-1/DAX-1 repression relief; 370,000 tested, 1.1% active; inhibition, % at 6.8 µM;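 active = inhibition above the mean over all tested compounds plus 3 SD, cut at about 3.6% in these data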;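 note: higher inhibition means more luminescence from relief of DAX-1 repression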
DAX1 inh-2 – inhibitors of human orphan nuclear receptor DAX1 (NR0B1) | P51843 | HEK293 Gal4-DAX1 luciferase reporter, luminescence | inhibition, % at 6.75 µM | 340,000 tested, 0.99% active | AID 504766;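 active = inhibition above the mean over all tested compounds plus 3 SD, cut at about 4.2% in these data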;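 note: inhibition shows as a rise in luminescence from relieved DAX1 repression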
Target sequence (P51843 207-470 limits assumed): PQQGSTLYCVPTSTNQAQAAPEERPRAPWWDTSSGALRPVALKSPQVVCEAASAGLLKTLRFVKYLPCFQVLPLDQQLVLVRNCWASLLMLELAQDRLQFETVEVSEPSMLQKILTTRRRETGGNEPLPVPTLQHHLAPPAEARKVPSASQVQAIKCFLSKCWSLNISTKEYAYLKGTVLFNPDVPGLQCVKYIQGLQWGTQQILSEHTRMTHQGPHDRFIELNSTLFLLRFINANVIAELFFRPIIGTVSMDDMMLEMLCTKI
hcDAF-12 act – activators of H. contortus DAF-12 nuclear receptor. HEK293 hcDAF-12 lit1-tk-luc reporter, luminescence; 0% DMSO, 100% Δ7-dafachronic acid. activation, % at 6.8 µM. 370,000 tested, 1.4% active. AID 652067;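 active = activation above the mean of all tested compounds plus 3 SD, cut at about 5.5% in these data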
ssDAF12 agonist – activators of S. stercoralis DAF-12 nuclear receptor; HEK293 ssDAF-12/GRIP1 lit1-tk-luc reporter, luminescence; % of 3 µM dafachronic acid response; activation, % at 6.8 µM; 370,000 tested, 1% active; AID 652126;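 active = activation above the mean over all tested compounds plus 3 SD, cut at about 0.9% in these data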
Each line names hits and unclear results; the compound was inactive in the other large screens. The list is not random: actives were taken first. Their share in the collection is about 4.1%.

O=C(NCCN1CCC2(CC1)C(=O)NCN2c1ccccc1)c1ccc(F)c(F)c1	none (no result: DAX1 inh-2)
CCCCOC(=O)C1=C(N)OC2=C(C(=O)CCC2)[C@]12C(=O)Nc1ccccc12	none
O=C1C2CC=CCC2C(=O)N1SC(Cl)(Cl)Cl (stereo unspecified)	none (no result: DAX1 inh-2)
O=c1[nH]c(=S)[nH]c(O)c1N=Nc1ccc(OC(F)F)cc1	DAX1 inh-2 4.4
CN1CCN(C(=O)COc2ccc(-c3nc4ccccc4s3)cc2)CC1	hgDAF-12 ag 11, DAX1 inh-1 3.9
CSc1cccc(NP2(=O)OCC(C)([N+](=O)[O-])CO2)c1 (stereo unspecified)	none
CC(C)(C)NC(=O)CN1C(=O)[C@@H](Cc2c[nH]c3ccccc23)N=C(c2ccccc2)c2ccccc21	none (no result: DAX1 inh-2)
O=C1NC(=O)N(CCC2=CCCCC2)C(=O)/C1=C/c1ccc(O)cc1	none
CN1CCN(C(=O)COc2ccc3ccccc3c2)CC1	none
c1ccc(CCN2CCC3CCNC3C2)cc1 (stereo unspecified)	none (no result: DAX1 inh-2)
CC(=O)N1c2ccccc2C(c2ccccc2)=NCC1C(=O)NC1CCCCC1 (stereo unspecified)	none (no result: DAX1 inh-2)
COC(=O)C1=C(N)Oc2cc(C)oc(=O)c2C12C(=O)Nc1ccccc12 (stereo unspecified)	ssDAF12 agonist 1.0
COCCCN=Cc1c(O)[nH]c(=S)[nH]c1=O	DAX1 inh-2 7.0
CN1CC(C(=O)c2ccc(Cl)cc2)C(c2ccc(N(C)C)cc2)C1 (stereo unspecified)	DAX1 inh-2 4.2
CCOC(=O)CC[C@@H]1CC[C@]2(CCCN(Cc3ccncc3)C2)O1	none (no result: DAX1 inh-2)
COCCOC(=O)C1=C(C)OC(N)=C(C(=O)OC)C12C(=O)Nc1ccccc12 (stereo unspecified)	none
COc1ccc(N=Nc2c(O)[nH]c(=S)[nH]c2=O)cc1	DAX1 inh-1 3.9
CC(=O)C1=C(C)OC(N)=C(C(=O)OC(C)C)C12C(=O)Nc1ccccc12 (stereo unspecified)	hcDAF-12 act 6.2
COc1ccc2c(c1)/C(=C/c1cnc[nH]1)C(=O)N2	ssDAF12 agonist 1.1
O=C(O)Cn1cc(/C=C2\C(=O)NC(=O)N(c3ccc(Br)cc3)C2=O)c2ccccc21	hcDAF-12 act 5.6, ssDAF12 agonist 1.2
O=C1Nc2ccccc2/C1=C/c1cnc[nH]1	none
COC(=O)[C@H]1C[C@@]2(C)c3ccccc3N[C@H]2N1	none (no result: DAX1 inh-2)
O=C(NCCN1CCC2(CC1)C(=O)NCN2c1ccccc1)c1cccc(F)c1	none (no result: DAX1 inh-2)
COc1cccc(OCc2cc(C(=O)N3C[C@H]4C[C@@H](C3)c3cccc(=O)n3C4)no2)c1	hgDAF-12 ag 13, hcDAF-12 act 5.6, ssDAF12 agonist 1.5
Cc1nn(CC(C)C)c(Cl)c1C(=O)NC1CCC(C)CC1 (stereo unspecified)	DAX1 inh-1 4.2
Cc1nn(Cc2ccccc2Cl)c(Cl)c1C(=O)OCC(=O)NC(=O)NC1CCCCC1	none
CC(=O)Nc1ccc(C2CN(C)CC2C(=O)c2ccc(Cl)cc2)cc1 (stereo unspecified)	DAX1 inh-1 4.2
CC(C)NS(=O)(=O)c1ccc(OCC(=O)N2CCN(C)CC2)cc1	DAX1 inh-2 4.4
Cc1ccc(N2C(=O)NC(=O)/C(=C\c3cn(CC(=O)O)c4ccccc34)C2=O)cc1	ssDAF12 agonist 1.4
COc1ccc2c(C)c(CCC(=O)N3C[C@H]4C[C@@H](C3)c3cccc(=O)n3C4)c(=O)oc2c1	DAX1 inh-2 5.7
COc1cc(C2c3cc4c(cc3CC3COC(=O)C32)OCO4)cc(OC)c1O (stereo unspecified)	DAX1 inh-1 4.2
COc1ccc2c(c1OC)C(=O)OC2C1c2cc3c(cc2CCN1C)OCO3 (stereo unspecified)	none
NS(=O)(=O)c1ccc(N=Nc2c(O)[nH]c(=S)[nH]c2=O)cc1	none
O=C(NCCN1CCC2(CC1)C(=O)NCN2c1ccccc1)c1cccnc1Cl	none (no result: DAX1 inh-2)
O=C1NC(=O)N(CCC2=CCCCC2)C(=O)/C1=C/c1cccs1	ssDAF12 agonist 1.7 (no result: DAX1 inh-2)
Cn1cc(P(=S)(c2ccccc2)c2ccccc2)c2ccccc21	none (no result: DAX1 inh-1, DAX1 inh-2)
C=CCCC(NC(=O)OCc1ccccc1)P(=O)(Oc1ccccc1)Oc1ccccc1 (stereo unspecified)	none (no result: DAX1 inh-1, DAX1 inh-2)
CCOC(=O)CC(SP1(=S)OCC2(CC=CCC2)CO1)C(=O)OCC (stereo unspecified)	DAX1 inh-1 3.9
COc1ccc(Cc2cn(C)c(N)n2)cc1	none (no result: DAX1 inh-2)

Source: PubChem BioAssay (The Scripps Research Institute Molecular Screening Center)
